From PubChem
Sampled rows, rich in hits. Any-hit rate of the full collection: about 4.5%.
TPT1 inhibitor: inhibitors of Candida albicans tRNA 2'-phosphotransferase TPT1 | inhibition, % at 5 µM | AID 1962 | 300,000 tested, 0.81% active | recombinant caTPT1, FP RNA substrate dephosphorylation;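 active = inhibition above the mean of all tested compounds plus 3 SD, set per screening campaign, cut at about 24% in these data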
GRIN3A LBD mod: modulators (binders) of human NR3A ligand-binding domain. NR3A LBD differential scanning fluorimetry, Tm shift; 0% = protein alone, 100% = glycine-bound protein. Tm shift relative to glycine control, % at 25 µM. 340,000 tested, 2.5% active;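 active = melting temperature shift of at least 10% of the positive control shift, at one fixed dose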
EBNA-1 inh: blocks EBNA-1 binding to DNA; 300,000 tested, 0.34% active; inhibition, % at 14.8 µM; EBNA-1 DNA binding, fluorescence polarization; in the data active = inhibition above about 28%
dFosB activator: mouse delta FosB homodimer activation; P13346; purified delta FosB, TAMRA-CDK5 oligo fluorescence polarization; percent of positive-control signal above neutral wells; activation, % at 25 µM; 340,000 tested, 0.99% active;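 active = mean activation above about 17%, with every replicate also reaching it, limit read from the data, passing the limit was not always enough; inconclusive = only one of the two conditions met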
Rpn11 block: Rpn11 (human) deubiquitinase inhibition. O00487. human 26S proteasome, Ub4-pepOG fluorescence polarization; 20S core pre-blocked with epoxomicin. inhibition, % at 20 µM. 360,000 tested, 0.59% active;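 active = inhibition at 20 µM, scaled to each plate's controls, above about 33%, limit read from the data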
Target sequence (O00487 whole entry, looked up): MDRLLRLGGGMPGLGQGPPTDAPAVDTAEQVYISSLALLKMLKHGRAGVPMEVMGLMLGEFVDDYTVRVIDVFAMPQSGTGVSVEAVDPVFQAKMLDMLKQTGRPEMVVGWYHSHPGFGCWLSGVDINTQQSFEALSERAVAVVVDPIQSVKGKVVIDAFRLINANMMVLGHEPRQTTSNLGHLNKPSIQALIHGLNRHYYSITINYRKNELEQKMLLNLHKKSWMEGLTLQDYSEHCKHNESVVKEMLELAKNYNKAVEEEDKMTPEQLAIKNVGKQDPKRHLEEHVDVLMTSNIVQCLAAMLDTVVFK
ZTA DNA inh: ZTA (EBV) inhibition in EBNA-1 counter-screen | 320,000 tested, 0.15% active | inhibition, % at 11 µM | P03206 | ZTA-DNA binding, fluorescence polarization | AID 2234; in the data active = inhibition above about 33%
Target sequence (P03206 whole entry, looked up): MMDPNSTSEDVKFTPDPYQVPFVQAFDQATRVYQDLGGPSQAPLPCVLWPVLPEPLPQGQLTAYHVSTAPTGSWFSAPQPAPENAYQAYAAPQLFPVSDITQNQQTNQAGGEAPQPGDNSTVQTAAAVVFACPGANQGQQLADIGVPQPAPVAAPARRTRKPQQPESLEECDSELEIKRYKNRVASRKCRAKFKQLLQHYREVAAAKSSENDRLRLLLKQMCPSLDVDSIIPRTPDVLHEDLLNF
A number is an active result.

For CC(=O)Nc1sc(N/N=C\c2cccc(Cl)c2)nc1-c1cccs1 the results were TPT1 inhibitor inactive, GRIN3A LBD mod 14, EBNA-1 inh inactive, dFosB activator inactive, Rpn11 block inactive and ZTA DNA inh inactive.
For CCNC(=O)Cn1cc(C(F)(F)F)cc(Cl)c1=O the results were TPT1 inhibitor inactive, GRIN3A LBD mod inactive, EBNA-1 inh inactive, dFosB activator inactive, Rpn11 block inactive and ZTA DNA inh inactive.
`Cc1ccccc1C(=O)Nc1ccc(C(=O)N/N=C/c2ccc(F)cc2)cc1` gave TPT1 inhibitor inactive, GRIN3A LBD mod 26, EBNA-1 inh inactive, dFosB activator inactive, Rpn11 block inactive and ZTA DNA inh inactive.
For CCOC(=O)C1=C(N)Oc2cc(O)ccc2C1c1cccnc1 (stereo unspecified) the results were TPT1 inhibitor inactive, GRIN3A LBD mod inactive, EBNA-1 inh inactive, dFosB activator inactive, Rpn11 block inactive and ZTA DNA inh inactive.
Cc1ccc(-c2nn(-c3ccccc3)cc2/C=C/C(=O)Nc2nccs2)cc1 was read as TPT1 inhibitor inactive, GRIN3A LBD mod 24, EBNA-1 inh inactive, dFosB activator inactive, Rpn11 block inactive and ZTA DNA inh inactive.
`COc1ccc(C(=O)N/N=C/c2ccc(OC)c(OS(=O)(=O)c3ccccc3)c2)cc1` gave TPT1 inhibitor inactive, GRIN3A LBD mod 13, EBNA-1 inh inactive, dFosB activator inactive, Rpn11 block inactive and ZTA DNA inh inactive.
For Cc1nccc(-c2cccc(N/N=C(\C#N)C(=O)c3ccccc3)c2)n1 the results were TPT1 inhibitor inactive, GRIN3A LBD mod inactive, EBNA-1 inh inactive, dFosB activator inactive, Rpn11 block inactive and ZTA DNA inh inactive.
`CCCOC(=O)c1c(-c2ccc(OC)cc2)oc2ccc(-c3ccc(OC)nc3)cc12` gave TPT1 inhibitor inactive, GRIN3A LBD mod 14.8, EBNA-1 inh inactive, dFosB activator inactive, Rpn11 block inactive and ZTA DNA inh inactive.
`COc1cccc(CN2CCNC(=O)C2CC(=O)NCc2cn3ccc(C)cc3n2)c1OC` (stereo unspecified) gave TPT1 inhibitor inactive, GRIN3A LBD mod inactive, EBNA-1 inh inactive, dFosB activator inactive, Rpn11 block inactive and ZTA DNA inh inactive.
`COc1ccccc1C(=O)Nc1nc(-c2cccs2)c(NC(C)=O)s1` gave TPT1 inhibitor inactive, GRIN3A LBD mod inactive, EBNA-1 inh inactive, dFosB activator inactive, Rpn11 block inactive and ZTA DNA inh inactive.
For CCC(Sc1ccccn1)C(=O)Nc1cccc([N+](=O)[O-])c1 (stereo unspecified) the results were TPT1 inhibitor inactive, GRIN3A LBD mod 16.8, EBNA-1 inh inactive, dFosB activator inactive, Rpn11 block inactive and ZTA DNA inh inactive.
COc1ccc(/C=C2\SC(=O)N(CC(=O)Nc3cccnc3)C2=O)cc1OC was read as TPT1 inhibitor inactive, GRIN3A LBD mod inactive, EBNA-1 inh inactive, dFosB activator inactive, Rpn11 block inactive and ZTA DNA inh inactive.
Screening CC(C)CCNC(=O)NC(=O)COC(=O)/C=C/c1cnc2ccccc2n1 returned TPT1 inhibitor inactive, GRIN3A LBD mod 11, EBNA-1 inh inactive, dFosB activator inactive, Rpn11 block inactive and ZTA DNA inh inactive.
`COc1cc(OC)c2c(O)c3c(c(-c4c5c(c(O)c6c(OC)cc(OC)cc46)CO[C@@H](C)[C@H]5O)c2c1)[C@H](O)[C@H](C)OC3` gave TPT1 inhibitor inactive, GRIN3A LBD mod inactive, EBNA-1 inh inactive, dFosB activator inactive, Rpn11 block 72 and ZTA DNA inh inactive.
For C/C(=N\NC(=O)c1ccccc1O)C1C(=O)c2ccccc2C1=O the results were TPT1 inhibitor inactive, GRIN3A LBD mod 12, EBNA-1 inh inactive, dFosB activator inactive, Rpn11 block inactive and ZTA DNA inh inactive.
CC(=O)Nc1cc([N+](=O)[O-])ccc1N1CCOCC1 was read as TPT1 inhibitor inactive, GRIN3A LBD mod inactive, EBNA-1 inh inactive, dFosB activator inactive, Rpn11 block inactive and ZTA DNA inh inactive.
Screening COc1cc(C(=O)N/N=C/c2ccc(OC(=O)c3cccc(C)c3)cc2)ccc1O returned GRIN3A LBD mod 22, dFosB activator inactive and Rpn11 block inactive.
`CC(C)OP(=O)(OC(C)C)C(Nc1ccccc1)c1ccc2c(c1)OCO2` (stereo unspecified) gave TPT1 inhibitor inactive, GRIN3A LBD mod 12, EBNA-1 inh inactive, dFosB activator inactive, Rpn11 block inactive and ZTA DNA inh inactive.
NC1=NC(=O)CC(C(=O)NCCc2ccccc2)S1 (stereo unspecified) was read as TPT1 inhibitor inactive, GRIN3A LBD mod 10, EBNA-1 inh inactive, dFosB activator inactive, Rpn11 block inactive and ZTA DNA inh inactive.
For C[C@H](CO)N1C[C@H](C)[C@@H](CN(C)C(=O)Nc2ccc(C(F)(F)F)cc2)Oc2ccc(NS(=O)(=O)c3cccs3)cc2C1=O the results were GRIN3A LBD mod inactive, dFosB activator inactive and Rpn11 block inactive.
`O=C(Nc1ccc(-c2csc(Nc3cccc(C(F)(F)F)c3)n2)cc1)c1ccccc1` gave TPT1 inhibitor inactive, GRIN3A LBD mod 25, EBNA-1 inh inactive, dFosB activator inactive, Rpn11 block inactive and ZTA DNA inh inactive.
C[C@H]1CN(C2CCCCC2)C(=O)[C@@H]1CC(=O)Nc1ccc(Br)cc1 was read as Rpn11 block inactive.
Cc1cc(C(=O)N/N=C\c2cc(C(C)(C)C)ccc2O)n[nH]1 was read as TPT1 inhibitor inactive, GRIN3A LBD mod inactive, EBNA-1 inh inactive, dFosB activator inactive, Rpn11 block inactive and ZTA DNA inh inactive.
`Cc1nn(-c2ccccc2)c2[nH]c(=O)c(CNCc3ccc4c(c3)OCO4)cc12` gave TPT1 inhibitor inactive, GRIN3A LBD mod inactive, EBNA-1 inh inactive, dFosB activator inactive, Rpn11 block inactive and ZTA DNA inh inactive.
For COc1cc(NC(=O)CCC(=O)c2cccs2)cc(OC)c1 the results were TPT1 inhibitor inactive, GRIN3A LBD mod inactive, EBNA-1 inh inactive, dFosB activator inactive, Rpn11 block inactive and ZTA DNA inh inactive.
`Cn1nc(C(C)(C)C)cc1NC(=O)C1(C)CCN1C(=O)C1(c2ccccc2)CC1` (stereo unspecified) gave Rpn11 block inactive.
`Cc1cc(C(=O)N(C)Cc2c(F)cccc2Cl)c2ccccc2n1` gave TPT1 inhibitor inactive, GRIN3A LBD mod inactive, EBNA-1 inh inactive, dFosB activator inactive, Rpn11 block inactive and ZTA DNA inh inactive.
Screening CCCOc1ccc(-c2csc(NC(=O)CN3C(=O)CCC3=O)n2)cc1 returned TPT1 inhibitor inactive, GRIN3A LBD mod 35.7, EBNA-1 inh inactive, dFosB activator inactive, Rpn11 block inactive and ZTA DNA inh inactive.
`CCC(=O)c1ccc(OCC(=O)OCC(=O)c2cc(C)n(C)c2C)cc1` gave TPT1 inhibitor inactive, GRIN3A LBD mod 12.6, EBNA-1 inh inactive, dFosB activator inactive, Rpn11 block inactive and ZTA DNA inh inactive.
